From the supplement of paper PMC3334620
In all, about 33,000 sequences were measured (“E-score (-0.5 to 0.5)”: median about -0.04, highest 2% from about 0.36 on). Shown is part of a subset that was picked to be rich in the highest values.

target: T1, Hmlalpha2 (UniProt P0CY09); assay: PBM E-score (8-mer binding enrichment) (E-score (-0.5 to 0.5)); higher = stronger / more preferred TF binding; conditions: protein concentration: 200 nM; construct: GST-full length
T1 sequence: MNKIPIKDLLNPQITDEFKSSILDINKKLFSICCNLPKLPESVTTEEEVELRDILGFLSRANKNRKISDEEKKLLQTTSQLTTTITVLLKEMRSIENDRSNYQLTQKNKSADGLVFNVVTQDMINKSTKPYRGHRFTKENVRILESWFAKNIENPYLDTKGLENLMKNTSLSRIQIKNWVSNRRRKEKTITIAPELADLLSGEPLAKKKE
How it was run: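 E-scores (a modified Wilcoxon-Mann-Whitney statistic) were assigned by the Universal PBM Analysis Suite to every ungapped eight-base word pooled with its reverse complement. The input came from universal all-10-mer Agilent arrays made double-stranded by primer extension and probed with GST-tagged yeast transcription factors at about 100-200 nM. Fluorescent anti-GST detected bound protein, and masliner normalised the scans.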

| Sequence | PBM E-score |
| --- | --- |
| CTAAGATC | -0.0578 |
| AAAACATG | 0.434 |
| TCCATGAA | 0.043 |
| CTACACGC | 0.428 |
| ACTTACAC | 0.378 |
| CCTACACC | -0.00672 |
| GTCAAGAC | -0.135 |
| ATCCTAAT | -0.0163 |
| CCGGACCG | -0.303 |
| AGATCCTA | -0.165 |
| GTTGTAGA | 0.325 |
| GCACATAA | 0.12 |
| GTAAACAA | 0.37 |
| GATGTACA | 0.379 |
| ACTGTAAG | 0.0573 |
| CGTAGAAA | 0.31 |
| CTGTTAAG | 0.255 |
| GTTACAAC | 0.258 |
| GCACGCTA | -0.192 |
| GTCATGCA | 0.133 |
| TATACACA | 0.437 |
| AAAGAAAT | 0.175 |
| ACTTAGGA | -0.0292 |
| GTGTCAAC | 0.305 |
| AGAAGGAA | -0.351 |

| Sequence | PBM E-score |
| --- | --- |
| ACATGGAT | 0.388 |
| ACACACAC | 0.326 |
| TATCTAAA | 0.141 |
| ACGAGGGA | -0.0452 |
| GGCGTGTA | 0.464 |
| GGGCGTAA | 0.0836 |
| CATTACGC | 0.321 |
| CCTTGTAA | 0.454 |
| CCGGCAGC | -0.36 |
| CTACATGC | 0.429 |
| AGCATGTA | 0.458 |
| CTCACATA | 0.0587 |
| CCCACGAA | -0.102 |
| AGATACAG | -0.0238 |
| TAGTGTCA | 0.0999 |
| CAAACACA | 0.334 |
| ACTACACC | 0.166 |
| TCTAAGCA | -0.0643 |
| AGAATACA | 0.366 |
| AGGGGCCG | -0.365 |
| GACACAGA | -0.00939 |
| AGGCACGC | -0.188 |
| AATGTATA | 0.315 |
| CTGTATAC | 0.247 |
| TAGTAAAA | 0.306 |

| Sequence | PBM E-score |
| --- | --- |
| GTGGACCA | -0.0852 |
| CTTACGTA | 0.307 |
| ATTGTGTG | 0.112 |
| AGGTACAT | 0.288 |
| CCACACAG | -0.0322 |
| AATGTGTG | 0.0802 |
| AGACATAT | 0.0652 |
| GCGCCAAC | -0.0446 |
| CACGCGGA | 0.109 |
| CGTATGTA | 0.356 |
| CTTACACA | 0.408 |
| AAGTAAAT | 0.341 |
| AAATTACA | 0.424 |
| CACACAAG | 0.248 |
| ATAACACA | 0.439 |
| CTCTACAA | 0.277 |
| GGGTAACA | 0.17 |
| GTTAAAAC | 0.343 |
| GCCCCTCC | -0.277 |
| AGTAATAA | 0.257 |
| AATCTACA | 0.438 |
| ATACGCCA | -0.109 |
| GTAATAAA | 0.35 |
| AGTAGACG | 0.0433 |
| AAAGAATC | -0.124 |

| Sequence | PBM E-score |
| --- | --- |
| CACACGTG | 0.289 |
| ACTTTGGA | 0.136 |
| TATACATA | 0.445 |
| GAGTGTAA | 0.295 |
| AAACATGG | 0.349 |
| CAACACCA | 0.207 |
| GATTACCA | 0.087 |
| ATGAGAAA | 0.0401 |
| AAAACATA | 0.39 |
| ACGAGGAA | 0.0596 |
| AGTGCAGG | -0.159 |
| CAGTAAAA | 0.134 |
| CTTGCGTA | 0.286 |
| CCGCGTAA | 0.426 |
| ACACGCGA | 0.378 |
| GTGTAATA | 0.456 |
| GTGATGTA | 0.382 |
| ACATGCAA | 0.398 |
| ATTTAACA | 0.429 |
| AAATGTTA | 0.33 |
| ACACGGGT | 0.391 |
| CGCCACCG | -0.296 |
| AATAACAC | 0.396 |
| CACACAGC | 0.201 |
| ACTGCAGG | -0.11 |

| Sequence | PBM E-score |
| --- | --- |
| CGTCCATA | 0.0125 |
| GTACATTA | 0.316 |
| CGACATGC | 0.311 |
| AAAAACAT | 0.297 |
| CTGTAATA | 0.286 |
| TGCTTACA | 0.305 |
| AACCTCGA | -0.0213 |
| GAATTACC | 0.107 |
| AGCATTGA | -0.135 |
| AAGACACG | 0.373 |
| GCGTAATA | 0.373 |
| CTGTTAAA | 0.258 |
| CCGCAGTA | -0.0882 |
| CTAATGTA | 0.262 |
| AACACAAA | 0.261 |
| AGATTCTA | 0.0504 |
| TCACGTAA | 0.393 |
| ACCGTGTG | 0.113 |
| AGCGTTAA | 0.0425 |
| AAGGCCAC | -0.186 |
| CCCCCTAC | -0.279 |
| GCGTCTCC | -0.033 |
| AAACGCGT | 0.312 |
| ACATGAAA | 0.302 |
| CTCAGTAA | -0.0267 |

| Sequence | PBM E-score |
| --- | --- |
| ACACGCCT | 0.374 |
| ATCTCGTA | 0.191 |
| CCATGCGG | -0.12 |
| GTATATAA | 0.29 |
| ATTACAAG | 0.466 |
| AAACATGT | 0.445 |
| CTATTAGA | -0.0387 |
| CCATGTGC | 0.0482 |
| ATCGTGTG | 0.313 |
| AGATATAA | 0.127 |
| CAATAACA | 0.239 |
| AGCACGCA | 0.0284 |
| CATACACC | -0.076 |
| CGGTAAAG | 0.00317 |
| ATTACGTA | 0.431 |
| GTTCTGCA | 0.104 |
| TACGTTAA | 0.325 |
| GATTACGC | 0.345 |
| ATTACAGG | 0.352 |
| ACTTAACG | 0.14 |
| AATGCAGT | -0.00748 |
| ATGTAACG | 0.362 |
| TAGATATA | 0.0377 |
| GTGTGTTA | 0.435 |
| GAAGTCGA | -0.0459 |

| Sequence | PBM E-score |
| --- | --- |
| AGTGTTCA | 0.00891 |
| CCACACCA | 0.0331 |
| TAATGTGA | 0.19 |
| GTGTATAA | 0.391 |
| CTACACGA | 0.451 |
| CGATTAAC | 0.149 |
| TTCTACAA | 0.314 |
| ACATGACG | 0.379 |
| GCATGCGA | 0.0698 |
| GCTTAAGC | 0.187 |
| ACGTGTCT | 0.193 |
| AAGTTTCC | 0.0351 |
| GCGCGTGA | 0.134 |
| AAGTAACA | 0.245 |
| GGCAAAGA | -0.0294 |
| AACATAGG | 0.38 |
| CCGTGTTA | 0.44 |
| GGCCCGAA | -0.135 |
| CCATACAC | 0.145 |
| ACATAACT | 0.325 |
| AAAACATC | 0.311 |
| CAGCACCG | -0.189 |
